Test results taken from the supplement of paper PMC8728848.
Only a selection was taken, and the strongest signals are over-represented in it overall.

Assays:
Experiment in all cases: glycan array binding signal (z-score within array); higher = stronger binding
Settings in all cases: glycan notation: IUPAC condensed, linker removed
Kdn(a2-3)Gal(b1-3)GalNAc = target: Kdn(a2-3)Gal(b1-3)GalNAc
In short: (§1)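 Glycan array data came from 3228 arrays in the Consortium for Functional Glycomics database, and only arrays with an available protein sequence were kept. Glycan names were put into IUPAC-condensed notation, and columns mapping to the same glycan were averaged. The binding signal is a within-array Z-score, averaged across arrays of one protein sequence run at different concentrations or buffers and across linkers. A negative Z-score can be read as non-binding.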

[1] = target: Man(a1-2)Man(a1-6)[Man(a1-3)]Man(a1-6)[Man(a1-2)Man(a1-2)Man(a1-3)]Man(b1-4)GlcNAc(b1-4)GlcNAc
In short: as §1

[2] = target: Neu5Ac(a2-3)Gal(b1-3)GalNAc6S
In short: as §1

[3] = target: Neu5Ac(a2-3)Gal(b1-3)GlcNAc(b1-3)GalNAc
In short: as §1

[4] = target: Neu5Ac(a2-3)Gal(b1-4)GlcNAc(b1-2)Man(a1-3)[GlcNAc(b1-4)][Neu5Ac(a2-3)Gal(b1-4)GlcNAc(b1-2)Man(a1-6)]Man(b1-4)GlcNAc(b1-4)GlcNAc
In short: as §1

[5] = target: Neu5Ac(a2-3)Gal(b1-4)GlcNAc(b1-2)[Neu5Ac(a2-3)Gal(b1-4)GlcNAc(b1-6)]Man(a1-6)[Neu5Ac(a2-3)Gal(b1-4)GlcNAc(b1-2)Man(a1-3)][GlcNAc(b1-4)]Man(b1-4)GlcNAc(b1-4)GlcNAc
In short: as §1

[6] = target: Neu5Ac(a2-3)Gal(b1-4)GlcNAc(b1-3)Gal(b1-3)GlcNAc
In short: as §1

[7] = target: Neu5Ac(a2-3)[GalNAc(b1-4)]Gal(b1-4)GlcNAc(b1-3)GalNAc
In short: as §1

[8] = target: Neu5Ac(a2-6)Gal(b1-4)GlcNAc(b1-2)Man(a1-3)[GlcNAc(b1-2)Man(a1-6)]Man(b1-4)GlcNAc(b1-4)GlcNAc
In short: as §1

[9] = target: Neu5Ac(a2-6)Gal(b1-4)GlcNAc(b1-2)Man(a1-3)[Neu5Ac(a2-6)Gal(b1-4)GlcNAc(b1-2)Man(a1-6)]Man(b1-4)GlcNAc(b1-4)[Fuc(a1-6)]GlcNAc
In short: as §1

Neu5Ac(a2-6)GalNAc = target: Neu5Ac(a2-6)GalNAc
In short: as §1

[10] = target: Neu5Ac(a2-8)Neu5Ac(a2-3)Gal(b1-4)Glc
In short: as §1

Neu5Gc(a2-3)Gal(b1-4)Glc = target: Neu5Gc(a2-3)Gal(b1-4)Glc
In short: as §1

[11] = target: Fuc(a1-2)Gal(b1-3)GalNAc(b1-3)Gal(a1-4)Gal(b1-4)Glc
In short: as §1

[12] = target: Fuc(a1-2)Gal(b1-3)GlcNAc(b1-3)[Neu5Ac(a2-6)Gal(b1-4)GlcNAc(b1-6)]Gal(b1-4)Glc
In short: as §1

[13] = target: Fuc(a1-2)Gal(b1-4)[Fuc(a1-3)]GlcNAc(b1-2)Man(a1-3)[Fuc(a1-2)Gal(b1-4)[Fuc(a1-3)]GlcNAc(b1-2)Man(a1-6)]Man(b1-4)GlcNAc(b1-4)GlcNAc
In short: as §1

[14] = target: Fuc(a1-2)[Gal(a1-3)]Gal(b1-4)Glc
In short: as §1

[15] = target: Fuc(a1-2)[GalNAc(a1-3)]Gal(b1-3)GalNAc(a1-3)[Fuc(a1-2)]Gal(b1-4)GlcNAc
In short: as §1

[16] = target: Fuc(a1-2)[GalNAc(a1-3)]Gal(b1-3)GlcNAc
In short: as §1

[17] = target: Fuc(a1-3)[Gal(b1-4)]Glc6S
In short: as §1

[18] = target: Gal(b1-3)Gal(b1-4)GlcNAc(b1-2)Man(a1-3)[Gal(b1-3)Gal(b1-4)GlcNAc(b1-2)Man(a1-6)]Man(b1-4)GlcNAc(b1-4)GlcNAc
In short: as §1

[19] = target: Gal(b1-3)[Fuc(a1-4)]GlcNAc
In short: as §1

[20] = target: Gal(b1-3)[Neu5Ac(a2-6)]GalNAc
In short: as §1

Gal(b1-4)GlcNAc = target: Gal(b1-4)GlcNAc
In short: as §1

[21] = target: Gal(b1-4)GlcNAc(b1-2)Man(a1-3)Man(b1-4)GlcNAc(b1-4)GlcNAc
In short: as §1

[22] = target: Gal(b1-4)GlcNAc(b1-2)Man(a1-3)[GlcNAc(b1-2)Man(a1-6)]Man(b1-4)GlcNAc(b1-4)GlcNAc
In short: as §1

[23] = target: Gal(b1-4)GlcNAc(b1-2)[Gal(b1-4)GlcNAc(b1-4)]Man(a1-3)[GlcNAc(b1-4)][Gal(b1-4)GlcNAc(b1-2)Man(a1-6)]Man(b1-4)GlcNAc(b1-4)GlcNAc
In short: as §1

[24] = target: Gal(b1-4)GlcNAc(b1-2)[Gal(b1-4)GlcNAc(b1-4)]Man(a1-3)[GlcNAc(b1-4)][Gal(b1-4)GlcNAc(b1-2)[Gal(b1-4)GlcNAc(b1-6)]Man(a1-6)]Man(b1-4)GlcNAc(b1-4)GlcNAc
In short: as §1

[25] = target: Gal(b1-4)GlcNAc(b1-2)[Gal(b1-4)GlcNAc(b1-6)]Man(a1-6)[GlcNAc(b1-4)][Gal(b1-4)GlcNAc(b1-2)Man(a1-3)]Man(b1-4)GlcNAc(b1-4)GlcNAc
In short: as §1

[26] = target: Gal(b1-4)GlcNAc(b1-3)GalNAc
In short: as §1

[27] = target: Gal(b1-4)GlcNAc(b1-3)[Gal(b1-4)GlcNAc(b1-6)]Gal(b1-4)GlcNAc
In short: as §1

[28] = target: Gal(b1-4)GlcNAc(b1-3)[Gal(b1-4)GlcNAc(b1-6)]GalNAc
In short: as §1

[29] = target: GalNAc(a1-3)GalNAc(b1-3)Gal(a1-4)Gal(b1-4)Glc
In short: as §1

[30] = target: GlcNAc(b1-2)Man(a1-3)[GlcNAc(b1-4)][GlcNAc(b1-2)Man(a1-6)]Man(b1-4)GlcNAc(b1-4)GlcNAc
In short: as §1

[31] = target: GlcNAc(b1-3)[GlcNAc(b1-6)]GlcNAc(b1-4)GlcNAc
In short: as §1

[32] = target: GlcNAc(b1-4)[GlcNAc(b1-6)]GalNAc
In short: as §1

[33] = target: GlcNAc6S(b1-3)Gal(b1-4)GlcNAc
In short: as §1

[34] = target: Man(a1-2)Man(a1-2)Man(a1-6)[Man(a1-3)]Man
In short: as §1

[35] = target: Man(a1-2)Man(a1-3)[Man(a1-2)Man(a1-6)]Man
In short: as §1

[36] = target: Man(a1-2)Man(a1-3)[Man(a1-2)Man(a1-6)]Man(a1-6)[Man(a1-2)Man(a1-2)Man(a1-3)]Man
In short: as §1

[37] = target: Man(a1-2)Man(a1-3)[Man(a1-2)Man(a1-6)]Man(a1-6)[Man(a1-2)Man(a1-2)Man(a1-3)]Man(b1-4)GlcNAc(b1-4)GlcNAc
In short: as §1

[38] = target: Man(a1-2)Man(a1-6)[Man(a1-3)]Man(a1-6)[Man(a1-2)Man(a1-2)Man(a1-3)]Man
In short: as §1

B1: Mnn9-2N3 (Aspergillus fumigatus) (protein)
chain: MAVARRMRRTNPITLLLAAILAIGFFIFVLSPSTTSASPVKAGSASSSSTSQQRREDNAAENPLSPPTKPFFKSQPVRHDGQQAPPPVVQYNLNQLSSTSTSAANGERILILTPMARFVPEYWDNVVKLTYPHELISIGFIIPKNKEGNAALAALEAAIAKTQSGPIDKRFASISILRQDFEPPLQSQDEKERHKISNQKARRESMSRARNSLLFTTLGPATAWVLWLDADIVETPPTLIQDLTAHDHPVLVPNCYQRYYNSEKKKMDVRPYDYNSWIDSSTAQSMAAEMGPDEILLEGYAEMPTYRTLMAHLADTANPNPKKVIELDGVGGTALMVKAEVHRDGAMFPAFPFYHLVETEGFAKMAKRLGYSVYGLPDYFVSRNFFFFFFFFFFG
For B1, the “glycan array binding signal (z-score)” value (Kdn(a2-3)Gal(b1-3)GalNAc) was -2.43, the “glycan array binding signal (z-score)” value [1] was -0.789 and the “glycan array binding signal (z-score)” value [2] was 2.97. The “glycan array binding signal (z-score)” value [3] was -0.456, the “glycan array binding signal (z-score)” value [4] was -1.34 and the “glycan array binding signal (z-score)” value [5] was -0.217. For the same binder, the “glycan array binding signal (z-score)” value [6] was 0.123, the “glycan array binding signal (z-score)” value [7] was -2.19 and the “glycan array binding signal (z-score)” value [8] was -1.47. The “glycan array binding signal (z-score)” value [9] was 0.808, the “glycan array binding signal (z-score)” value (Neu5Ac(a2-6)GalNAc) was 2.59 and the “glycan array binding signal (z-score)” value [10] was 2.12. For the same binder, the “glycan array binding signal (z-score)” value (Neu5Gc(a2-3)Gal(b1-4)Glc) was -0.055.

B2: ConA (Canavalia ensiformis), P02866 (protein)
chain: MAISKKSSLFLPIFTFITMFLMVVNKVSSSTHETNALHFMFNQFSKDQKDLILQGDATTGTDGNLELTRVSSNGSPQGSSVGRALFYAPVHIWESSAVVASFEATFTFLIKSPDSHPADGIAFFISNIDSSIPSGSTGRLLGLFPDANVIRNSTTIDFNAAYNADTIVAVELDTYPNTDIGDPSYPHIGIDIKSVRSKKTAKWNMQNGKVGTAHIIYNSVDKRLSAVVSYPNADSATVSYDVDLDNVLPEWVRVGLSASTGLYKETNTILSWSFTSKLKSNEIPDIATVV
B2 was tested, and the “glycan array binding signal (z-score)” value [11] was -0.286, the “glycan array binding signal (z-score)” value [12] was -0.189 and the “glycan array binding signal (z-score)” value [13] was -0.056. The “glycan array binding signal (z-score)” value [14] was -0.278, the “glycan array binding signal (z-score)” value [15] was -0.245 and the “glycan array binding signal (z-score)” value [16] was -0.279. For the same binder, the “glycan array binding signal (z-score)” value [17] was -0.245, the “glycan array binding signal (z-score)” value [18] was 0.087 and the “glycan array binding signal (z-score)” value [19] was -0.274. For the same binder, the “glycan array binding signal (z-score)” value [20] was -0.129, the “glycan array binding signal (z-score)” value (Gal(b1-4)GlcNAc) was -0.225 and the “glycan array binding signal (z-score)” value [21] was -0.192. For the same binder, the “glycan array binding signal (z-score)” value [22] was 0.311, the “glycan array binding signal (z-score)” value [23] was -0.211 and the “glycan array binding signal (z-score)” value [24] was -0.196. The “glycan array binding signal (z-score)” value [25] was -0.24, the “glycan array binding signal (z-score)” value [26] was -0.228 and the “glycan array binding signal (z-score)” value [27] was -0.208. For the same binder, the “glycan array binding signal (z-score)” value [28] was -0.214, the “glycan array binding signal (z-score)” value [29] was -0.201 and the “glycan array binding signal (z-score)” value [30] was -0.108. The “glycan array binding signal (z-score)” value [31] was -0.317, the “glycan array binding signal (z-score)” value [32] was -0.264 and the “glycan array binding signal (z-score)” value [33] was -0.088. The “glycan array binding signal (z-score)” value [34] was 4.9, the “glycan array binding signal (z-score)” value [35] was 3.94 and the “glycan array binding signal (z-score)” value [36] was 7.48. The “glycan array binding signal (z-score)” value [37] was 3.33, the “glycan array binding signal (z-score)” value [38] was 7.39 and the “glycan array binding signal (z-score)” value [1] was 4.46.
